The results in this text go back to the supplement of paper PMC6555819.

Holding throughout (assay): PBM binding z-score (relative to random genomic background probes); higher = stronger binding; sequences stand for … in GC…GCGATTGACAGCGTAGAATGAAGG
The subject of experiment [1] is FXR:RXRa (NR concentration 270 nM, RXRa partner concentration 90 nM). The method, boiled down:
(§1)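 Ligand-free nuclear receptor dimers were bound for 1 h to custom Agilent 4×180K protein-binding microarrays. Detection used antibodies against each partner (one per run). Binding z-scores rest on regression-normalized fluorescence, with random background probes as the reference.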

Experiment [2] relates to LXRa:RXRa (NR concentration 270 nM, RXRa partner concentration 90 nM). The method, boiled down:
as §1

Experiment [3] relates to LXRa homodimer (NR concentration 270 nM). The method, boiled down: as §1
The subject of experiment [4] is LXRb:RXRa (NR concentration 270 nM, RXRa partner concentration 90 nM). The procedure, abridged: as §1
Experiment [5] relates to LXRb homodimer (NR concentration 270 nM). The procedure, abridged:
as §1

Experiment [6] concerns PPARa:RXRa (NR concentration 270 nM, RXRa partner concentration 90 nM). The method, boiled down:
as §1

Experiment [7] concerns PPARg:RXRa (NR concentration 180 nM, RXRa partner concentration 90 nM). The procedure, abridged: as §1
Experiment [8] concerns PPARg:RXRa 270nM:90nM, anti-RXR (NR concentration 270 nM, RXRa partner concentration 90 nM). The procedure, abridged: as §1
For experiment [9], the system named is PPARg:RXRa 30nM:10nM, anti-RXR (NR concentration 30 nM, RXRa partner concentration 10 nM). The method, boiled down: as §1
Experiment [10] relates to PPARg:RXRa 90nM:30nM, anti-RXR (NR concentration 90 nM, RXRa partner concentration 30 nM). The method, boiled down: as §1
Experiment [11] deals with PPARg:RXRa DBDmut IVT, anti-RXR (DBD mutation: RXRa K156A/R161A, NR concentration 270 nM, RXRa partner concentration 90 nM). The method, boiled down: as §1
In experiment [12] the test system is PPARg:RXRa IVT, anti-PPARg (NR concentration 270 nM, RXRa partner concentration 90 nM). The procedure, abridged:
as §1

For experiment [13], the system named is PPARg DBDmut:RXRa IVT, anti-PPARg (DBD mutation: PPARg1 K132A/R137A, NR concentration 270 nM, RXRa partner concentration 90 nM). The method, boiled down: as §1
In experiment [14] the test system is PPARg DBDmut IVT, anti-PPARg (DBD mutation: PPARg1 K132A/R137A, NR concentration 270 nM). The procedure, abridged: as §1
Experiment [15] deals with PPARg homodimer (NR concentration 180 nM). The procedure, abridged: as §1
In experiment [16] the test system is PXR:RXRa (NR concentration 270 nM, RXRa partner concentration 90 nM). The method, boiled down:
as §1

Experiment [17] relates to PXR homodimer (NR concentration 270 nM). The method, boiled down: as §1
In experiment [18] the test system is RARa:RXR (NR concentration 270 nM, RXRa partner concentration 90 nM). The method, boiled down: as §1
Experiment [19] relates to RARa homodimer (NR concentration 270 nM). The procedure, abridged:
as §1

In experiment [20] the test system is RARb:RXRa (NR concentration 270 nM, RXRa partner concentration 90 nM). The procedure, abridged: as §1

For the sequence ACAGACAGGTGATGAAGGTAGCTCAGGCTATCAT, the PBM binding z-score is -0.0912 in experiment [1]; -0.299 in experiment [2]; -0.372 in experiment [3]; -0.485 in [4]; -0.548 in experiment [5]; -0.377 in experiment [6]. For the same sequence, the PBM binding z-score in experiment [7] is 0.539; in experiment [8], -0.247; in [9], -0.307; in experiment [10], 0.0803; in experiment [11], 0.00476; in [12] it was -0.161. The PBM binding z-score in experiment [13] is -0.42; in [14] it was -0.376; in experiment [15], -1.11; in experiment [16], -0.38; in [17], 0.0281; in experiment [18], -0.246. The PBM binding z-score was determined as 0.11 in [19] and 0.0595 in experiment [20].

On to GCAGACAGATGAAACGCAGGTAACTCAGGGTGGC, for which the PBM binding z-score in experiment [1] is -0.734; in experiment [2], -0.704; in experiment [3], -0.594; in [4] it was -0.986; in [5], -1.14; in experiment [6], -0.624. Also, the PBM binding z-score in experiment [7] was 0.616; in [8] it was -0.641; in experiment [9], -0.438; in experiment [10] it was -0.564; in [11], -0.362; in experiment [12] it was -0.767. Also, the PBM binding z-score in experiment [13] is -1.03; in experiment [14] it was -0.761; in [15], -1.19; in experiment [16], -0.681; in [17] it was -0.52; in [18], -0.161. In addition, the PBM binding z-score in [19] was -0.884; in experiment [20], -1.1.

For ACTATTAGATGAGACGAGGGCAACCGATAGGTTG, the PBM binding z-score in [1] is 0.455; in [2], 0.107; in experiment [3], 0.389; in experiment [4] it was 0.0232; in [5], 0.456; in experiment [6], 0.35. Also, the PBM binding z-score stood at 1.04 in experiment [7]; 0.132 in experiment [8]; 0.496 in experiment [9]; 0.603 in experiment [10]; 0.41 in experiment [11]; 0.591 in experiment [12]. The PBM binding z-score came to 1.15 in experiment [13]; 1.11 in experiment [14]; 1.13 in [15]; 0.465 in [16]; 0.757 in [17]; 0.634 in [18]. Besides, the PBM binding z-score amounted to 1.38 in [19] and 0.915 in [20].

Regarding GCGACTGGGCCATCAGCAGGTTACCATAACTTAA, the PBM binding z-score in experiment [1] was -0.78; in experiment [2] it was -0.767; in [3] it was -0.789; in experiment [4], -0.559; in experiment [5], -1.23; in [6], 0.242. Further, the PBM binding z-score in [7] is 0.386; in experiment [8] it was -0.176; in experiment [9] it was -0.886; in [10], -0.265; in experiment [11], 2.78; in experiment [12], 2.04. Besides, the PBM binding z-score in [13] was -0.993; in experiment [14], -1.45; in experiment [15] it was -0.551; in [16] it was -0.569; in experiment [17] it was -0.71; in experiment [18], -0.295. The PBM binding z-score in experiment [19] is -0.835; in experiment [20] it was 0.195.

For CGAACTAGGTCAAGGACAGTGTATCTCCGCACGC, the PBM binding z-score was 3.62 in experiment [1]; 2.36 in [2]; 0.431 in experiment [3]; 1.57 in experiment [4]; -0.208 in experiment [5]; 4.9 in [6]. In addition, the PBM binding z-score in [7] amounted to 7.62; in experiment [8], 6.48; in [9], 3.91; in [10], 5.64; in [11], 7.97; in experiment [12], 8.01. For the same sequence, the PBM binding z-score is 3.03 in experiment [13]; 0.882 in experiment [14]; 1.62 in [15]; 1.43 in experiment [16]; -0.0646 in [17]; 2.03 in experiment [18]. Moreover, the PBM binding z-score was determined as 0.437 in [19] and 3.95 in experiment [20].

Turning to ATATGTACGTTACATCCGGGTCATTCAGGCTATG, the PBM binding z-score in [1] was determined as 1.77; in experiment [2] it was 1.94; in experiment [3] it was 1.06; in experiment [4] it was 2.44; in [5], 0.756; in experiment [6], 2.53. Also, the PBM binding z-score in [7] is 1.39; in experiment [8] it was 1.41; in experiment [9], 0.502; in [10], 1.35; in experiment [11] it was 1.16; in experiment [12], 1.97. Besides, the PBM binding z-score was 2.06 in experiment [13]; 2.28 in experiment [14]; 1.34 in experiment [15]; 3.1 in experiment [16]; 3.05 in [17]; 3.04 in experiment [18]. Moreover, the PBM binding z-score in [19] came out at 0.866; in [20], 1.56.

Turning to CGAACTAGGTCAAGAACAGTGAATCTCCGCACGC, the PBM binding z-score in experiment [1] was 2.92; in experiment [2], 1.9; in experiment [3], 0.155; in experiment [4], 1.35; in [5], 0.0467; in experiment [6] it was 4.39. Further, the PBM binding z-score is 6.53 in experiment [7]; 6.17 in experiment [8]; 2.93 in experiment [9]; 5.49 in experiment [10]; 8.01 in [11]; 8.06 in [12]. In addition, the PBM binding z-score in experiment [13] was 0.866; in experiment [14], 0.438; in experiment [15], 1.15; in experiment [16] it was 0.968; in [17], -0.254; in experiment [18] it was 1.69. Moreover, the PBM binding z-score was found to be 0.13 in experiment [19] and 3.69 in experiment [20].
